A selection: hits, their analogues and other compounds. The true share with any hit is near 9.2%.
NPC1 promoter act: qHTS Assay for NPC1 Promoter Activators. hit rate 2.4% among 320,000. Potency, µM (doses to about 9.22 µM), without a hit: top-dose activation, hits mostly activators. Huh7 NPC1 promoter luciferase reporter, 24 h; also: % of control where 0% means no effect; nearly all actives have a fitted effect of over 60% in size
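In 1536-well qHTS, Huh7 cells harboring an NPC1 promoter–luciferase construct received compound for 24 h; activation was quantified by luminescence following luciferase reagent addition.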
ELG1 DNA repair: qHTS screen for small molecules that inhibit ELG1-dependent DNA repair in human embryonic kidney (HEK293T) cells expressing luciferase-tagged ELG1; Potency, µM (series often up to 46.1 µM), without a hit: at the top dose activity change, negative = inhibition, usual class: inhibitors; HEK293T ELG1-luciferase reporter, luminescence, 16 h; DNA damage induced by 5-fluorouridine; hit rate 2.3% among 330,000; also: % is scaled to controls: 0 for no effect and ±100 for the full control effect; nearly all actives have a fitted effect of over 55% in size
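HEK293T cells expressing luciferase-tagged ELG1 (2,000/well) received 5-Fluorouridine plus compound or DMSO for 16 hr at 37 °C. Luciferase was read by ONE-Glo luminescence after 30 min at room temperature.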
ELG1 genotoxic: qHTS screen for small molecules that induce genotoxicity in human embryonic kidney (HEK293T) cells expressing luciferase-tagged ELG1. HEK293T ELG1-luciferase reporter, luminescence, 16 h. Potency, µM (highest dose often 46 µM), inactives show at the highest dose activity change, positive = activation, actives largely listed as activators. hit rate 1.3% among 330,000. AID 504466, 2011; also: % of control where 0% means no effect; nearly all actives have a fitted effect of over 60% in size
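Luminescence read-out: rising ELG1-luciferase signal, reflecting elevated ELG1 protein under genetic stress, flags genotoxic compounds. Cells were treated for 16 hr at 37 °C before ONE-Glo detection.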
SMN2 splice enh: qHTS Assay for Enhancers of SMN2 Splice Variant Expression; HEK293 SMN2-luciferase splicing reporter, luminescence, 30-36 h; Potency, µM (top dose mostly 46.1 µM), for inactives: at the highest dose activity change, positive = activation, actives largely listed as activators; hit rate 2.8% among 210,000; also: % of control where 0% means no effect; nearly all actives have a fitted effect of over 55% in size
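HEK293 cells carry an SMN2 minigene-luciferase reporter in which exon 7 inclusion puts luciferase in frame. Cells were seeded at 2000 cells/well, attached for 10-12 hours, then exposed to compounds for 30-36 hours at 37C before ONE-Glo luminescence.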
Rab9 prom act: qHTS Assay for Rab9 Promoter Activators; Huh7 Rab9 promoter-luciferase reporter, luminescence, 24 h; Potency, µM (highest dose often 9.22 µM), for the others: at the highest dose activation, negative = inhibition, most hits filed as activators; hit rate 2.8% among 320,000; also: % of control where 0% means no effect; nearly all actives have a fitted effect of over 60% in size
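Cell-based reporter: Huh7 stable for Rab9 promoter-driven luciferase, plated in reduced-serum medium with 10% FBS at 1500 cells/well, compound-treated 24 h at 37 °C, luminescence read after 10 min reagent.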
FLuc modulator: qHTS profiling assay for firefly luciferase inhibitor/activator using purifed enzyme and Km concentrations of substrates (counterscreen for miR-21 project); purified FLuc, Km substrates, luminescence inhibition; Potency, µM (titrated, usually from 57.5 µM), inactives show top-dose activity change, negative = inhibition, most hits filed as inhibitors; hit rate 6.9% among 360,000;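 also: plate controls were vehicle for no effect and reference inhibitor for full effect; nearly all actives have a fitted effect of over 55% in size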
Target sequence (P08659 whole entry, looked up): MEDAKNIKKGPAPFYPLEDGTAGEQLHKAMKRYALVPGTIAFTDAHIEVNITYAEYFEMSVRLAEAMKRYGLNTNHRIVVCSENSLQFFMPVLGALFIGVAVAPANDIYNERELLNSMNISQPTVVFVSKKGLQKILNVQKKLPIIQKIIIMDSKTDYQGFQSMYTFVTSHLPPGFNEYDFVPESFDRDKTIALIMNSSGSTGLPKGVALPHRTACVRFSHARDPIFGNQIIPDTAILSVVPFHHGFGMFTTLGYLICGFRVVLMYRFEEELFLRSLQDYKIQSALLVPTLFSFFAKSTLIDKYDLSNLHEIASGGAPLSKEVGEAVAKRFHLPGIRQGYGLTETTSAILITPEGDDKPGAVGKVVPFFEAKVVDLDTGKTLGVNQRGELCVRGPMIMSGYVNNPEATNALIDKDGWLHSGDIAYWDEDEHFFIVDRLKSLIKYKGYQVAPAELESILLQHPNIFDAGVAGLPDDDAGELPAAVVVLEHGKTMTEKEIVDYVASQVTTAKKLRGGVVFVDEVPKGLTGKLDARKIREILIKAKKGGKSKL
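Purified P. pyralis luciferase (10nM final) with 10uM D-luciferin and 10uM ATP (Km levels) in 50mM Tris acetate pH 7.5, 10mM Mg acetate, 0.01% Tween-20, 0.05% BSA; qHTS 6-point titration, ~60 µM downward; luminescence read.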
* hit, by the source's call; ? = inconclusive; · = no result shown. Calls follow the shape of the dose curve; as a rule, active = well fitted curve in the direction sought with a large enough effect; inconclusive = small, poorly fitted or top-dose-only effect, or another doubt; inactive = no such curve, though single readings can be large; an effect the other way counts as inactive or inconclusive. Potency is read from the fitted curve at half-maximal effect.

SMILES	NPC1 promoter act	ELG1 DNA repair	ELG1 genotoxic	SMN2 splice enh	Rab9 prom act	FLuc modulator
Cc1cccc(N(C)C(=O)CCS(=O)(=O)c2ccc3c(c2)oc(=O)n3C)c1	·	·	·	·	·	-1%
CC(C)(C)c1ccc(C(=O)NNC(=S)NC(=O)c2cccnc2)cc1	3%	?	-1%	·	4%	19µM*
CN(C)c1cccc(C(=O)Nc2ccc3nc4n(c(=O)c3c2)CCCCC4)c1	8%	-28%	10%	-2%	25%	13µM*
N#Cc1ccccc1NC(=O)c1ccc2c(Cl)c3c(nc2c1)CCCC3	?	?	12%	10µM*	3.5µM*	3.8µM*
CC1CCC(NC(=O)CCNC(=O)c2ccc(Br)cc2)CC1 (configuration not stated)	4.5µM*	?	?	·	2.5µM*	?
CC(=O)Nc1ccc2c(c1)nc1n2CCSC1	1%	?	14%	-28%	-7%	-15%
Cn1c(SCC(=O)N2c3ccccc3Sc3ccc(Cl)cc32)nnc1-c1ccco1	-2%	18µM*	-5%	-12%	0%	1%
CC(NC(=O)c1ccc(Cn2c(SCc3ccccc3)nc3cccnc32)cc1)c1ccccc1 (configuration not stated)	·	·	·	·	·	-2%
Nc1ccc(N=Nc2ccccc2)c(N)n1	26%	?	?	?	12%	17µM*
CN(c1ccccc1)S(=O)(=O)c1ccc(C(=O)Nc2nnc(C3CC3)o2)cc1	-12%	10µM*	-20%	-56%	-18%	-14%
Fc1ccc(N2CCN(C3=Nc4cccc5cccc3c45)CC2)cc1	24%	?	2%	0%	15%	15µM*
Cc1c(NC(=O)c2cccc(NC(=O)Cc3ccc(Cl)cc3)c2)c(=O)n(-c2ccccc2)n1C	-1%	-28%	0%	·	-1%	-5%
O=C(Nc1n[nH]c(=S)s1)c1ccc2ccccc2c1	1.1µM*	?	?	·	0.79µM*	27µM*
Cc1ccc(F)cc1NC(=O)CCc1c(C)nn(-c2ccc(N3CCCCC3)nn2)c1C	?	-17%	8%	·	30%	11µM*
CCOc1cccc(CC(=O)NCc2ccc3c(c2)CCN3C(C)=O)c1OCC	·	·	·	·	·	4%
O=C(Nc1ccc(N2CCOCC2)cc1)Nc1cnsn1	?	?	15%	13µM*	?	17µM*
Cc1ccccc1CNC(=O)Nc1cccs1	29%	?	8%	15%	25%	21µM*
Cc1cccc(N2C(S)=C(C#N)C(=O)NC23CCCCC3)c1	1%	?	2%	-8%	-11%	?
CC(=O)Oc1cccc(/C=C2\C=C(c3ccc(C)cc3)OC2=O)c1	-2%	-11%	-4%	-3%	-1%	2.7µM*
O=C(c1ccccc1Br)N1CCC(c2nc3ccccc3o2)CC1	·	·	·	·	·	-12%
N/C(=N\OC(=O)C12CC3CC(CC(C3)C1)C2)c1ccncc1	-3%	?	8%	·	-1%	19µM*
COc1cc(NC(=O)n2ncc3cc(Cl)ccc32)cc(OC)c1	18%	?	?	·	?	12µM*
O=C(NCC12CC3CC(CC(C3)C1)C2)c1nn2cccnc2c1Cl	-1%	12%	5%	26%	-2%	2%
CCOC(=O)c1ccc(NC(=O)N2CC3CCCN3c3ccccc32)cc1 (configuration not stated)	·	·	·	·	·	-1%
C=CCC(CC(O)COCCC)C(=O)NNC(=S)Nc1ccccc1 (configuration not stated)	22%	?	1%	·	15%	?
SMILES	NPC1 promoter act	ELG1 DNA repair	ELG1 genotoxic	SMN2 splice enh	Rab9 prom act	FLuc modulator
O=C(c1ccncc1)N(Cc1ccco1)Cc1cc2ccccc2[nH]c1=O	0%	-20%	-3%	-10%	-1%	1%
COc1ccc(CCNc2ncnc3c2cnn3-c2ccc(F)cc2)cc1	·	·	·	·	·	-16%
Cc1nn(-c2ccccc2)c(Cl)c1C(=O)OCC(=O)N(C)c1c(N)n(Cc2ccccc2)c(=O)[nH]c1=O	-5%	1%	0%	·	0%	1%
CCCCN(CCCC)C(=O)CSc1nnc2n(C)c(=O)c3c4c(sc3n12)CCCC4	-4%	10%	-7%	-56%	-4%	1%
COc1ccccc1C(=O)NCCC(=O)NCc1cccnc1	0%	?	3%	·	-2%	-1%
COc1ccc(Cl)cc1NC(=O)CN(C)C(=O)CCSc1ccc(C)cc1	1%	?	0%	·	-8%	19µM*
CC(OC(=O)/C=C/c1ccccc1)C(=O)Nc1ccc2c(c1)OCCO2 (configuration not stated)	0%	7%	1%	·	-4%	0%
COC(=O)CSc1nnc(NC(=O)c2ccc3c(c2)OCO3)s1	26%	?	15µM*	·	?	0.54µM*
Cc1ccc(-c2noc(CN(C(=O)CCN3C(=O)c4ccccc4C3=O)C(C)C)n2)cc1	-6%	-15%	0%	-8%	3%	8%
CN(C)C(=O)C1C2NC(=S)N(c3cccc(Cl)c3)C1(C)Oc1ccc(Cl)cc12 (configuration not stated)	-8%	12%	-3%	·	-5%	0%
O=C(CCSc1nc(-c2ccc3c(c2)OCO3)cc(C(F)(F)F)n1)NCc1ccccc1	0%	?	7%	-17%	-1%	7%
COc1ccc(-c2nc(SC(C)C(=O)NC3CC3)n[nH]2)cc1 (configuration not stated)	11%	?	9%	·	20%	15%
Cc1cccc(-c2ccc(C=Nc3c(C)n(C)n(-c4ccccc4)c3=O)o2)c1	7%	6%	0%	-8%	9%	24µM*
O=C(NC1=NCCS1)C12CC3CC(C1)CC(C(=O)NC1=NCCS1)(C3)C2	2%	23µM*	-23%	-12%	-5%	1%
COc1cc(NC(=O)COc2cccc3c2OC(C)(C)C3)cc(OC)c1OC	-4%	13µM*	-8%	·	-18%	6%
Cc1cc(C(F)(F)F)nc(SCC(=O)c2cccc([N+](=O)[O-])c2)n1	2%	-4%	-2%	-4%	0%	1%
c1csc(-c2nn3c(-c4ccncc4)nnc3s2)c1	-8%	-11%	0%	-9%	-1%	-2%
O=c1c(N2CCCCC2)csc2ccc(F)cc12	·	·	·	·	·	6µM*
O=C(Nc1ccc(NC(=O)C2CCCCC2)nc1)c1cccs1	26%	?	13%	18%	?	?
Nc1nc(Nc2ccccc2Br)nc(C(F)(F)F)n1	2%	29%	?	4%	5%	?

Source: PubChem BioAssay
